# Test results from PubChem BioAssay (NCI).
# The panel holds about 83,000 compounds, 20% with a hit somewhere; the sample as a whole holds those more often.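 Single-concentration screen, 48 h exposure, 96-well plates. Endpoint: percent growth. Below 10 = active.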 Values without a mark were called inactive. Active and inactive are the calls of the source.
# Key:
# Assay in all cases: NCI-60 one-dose screen, 48 h (100 = growth as untreated, 0 = no growth, -100 = all killed)
# Conditions in all cases: 10 µM unless noted
# NCI-H23 lung = system: NCI-H23 lung
# NCI-H226 lung = system: NCI-H226 lung
# NCI-H322M lung = system: NCI-H322M lung
# HOP-62 NSCLC = system: HOP-62 NSCLC
# NCI-H460 lung = system: NCI-H460 lung
# HOP-92 NSCLC = system: HOP-92 NSCLC
# NCI-H522 lung = system: NCI-H522 lung
# A549/ATCC NSCLC = system: A549/ATCC NSCLC
# 786-0 renal = system: 786-0 renal
# COLO 205 colon = system: COLO 205 colon
# DU-145 prostate = system: DU-145 prostate
# K-562 leukemia = system: K-562 leukemia
# MALME-3M melanoma = system: MALME-3M melanoma
# MDA-MB-231 breast = system: MDA-MB-231 breast
# RXF 393 renal = system: RXF 393 renal
# SF-268 CNS = system: SF-268 CNS
# SF-295 CNS = system: SF-295 CNS
# SF-539 CNS = system: SF-539 CNS
# UACC-257 melanoma = system: UACC-257 melanoma
# M14 melanoma = system: M14 melanoma
Structure (SMILES),growth (NCI-H23 lung),growth (NCI-H226 lung),growth (NCI-H322M lung) [%],growth (HOP-62 NSCLC),growth (NCI-H460 lung),growth (HOP-92 NSCLC),growth (NCI-H522 lung),growth (A549/ATCC NSCLC),growth (786-0 renal),growth (COLO 205 colon),growth (DU-145 prostate),growth (K-562 leukemia),growth (MALME-3M melanoma),growth (MDA-MB-231 breast) [%],growth (RXF 393 renal),growth (SF-268 CNS) [%],growth (SF-295 CNS),growth (SF-539 CNS),growth (UACC-257 melanoma),growth (M14 melanoma)
O=C(c1cccc(O)c1O)c1cn(Cc2ccc(F)cc2)c2cccc(O)c12,47.8%,61.5%,37.9,31%,11.4%,-9.9% (active),-36.5% (active),30.5%,31.2%,50.3%,36.2%,22.1%,58.9%,39.1,70%,26.3,41.9%,13.8%,34.4%,-64.3% (active)
O=NN1CCCc2cccc(O)c21,-6.22% (active),76.5%,41.8,31.9%,4.79% (active),71.6%,-21.7% (active),37.6%,27.2%,94%,10.8%,9.43% (active),38.3%,78.8,-4.04% (active),27.8,31%,-32.8% (active),57.4%,22.2%
CCOP(=O)(Cc1ccc(C#N)cc1)OCC,99.9%,108%,104,98.5%,108%,76.9%,75%,91.2%,101%,108%,116%,100%,108%,100,115%,112,108%,109%,88.8%,101%
Oc1ccc2c3c1OC1[C@@H](O)CC[C@@]4(O)[C@@H](C2)N(CC2CCC2)CC[C@]314 (stereo not given in full),104%,99.1%,97.7,107%,115%,86.8%,86.3%,98.9%,96.6%,113%,113%,94.7%,92.5%,114,97.7%,105,102%,103%,97.6%,103%
CCOC(=S)S[C@H]1C[C@@H]2[C@H](CC[C@]3(C)C(=O)CC[C@@H]23)[C@@]2(C)CCC(=O)C=C12,101%,106%,102,112%,105%,117%,95.6%,107%,102%,115%,103%,95.3%,107%,95.2,102%,95.5,95.7%,99.7%,101%,102%
O=C(CCCCCCC(=O)Nc1ccc(N(CCCl)CCCl)cc1)NO,29.2%,59.4%,69.4,23.8%,14.5%,17.4%,23.8%,27.4%,22.9%,29.5%,29%,32.6%,19.2%,85.8,-4.05% (active),11.6,32.7%,31.1%,18.6%,42.5%
CCC(C)(C)[C@H](NC(=O)[C@H]1CCCCN1C)C(=O)N(C)[C@H](C[C@@H](OC(C)=O)c1nc(C(=O)N[C@@H](Cc2ccccc2)C[C@H](C)C(=O)O)cs1)C(C)C,29.8%,-44.7% (active),41.5,15%,5.25% (active),19.4%,-32.1% (active),13.1%,10.8%,-51.2% (active),0.164% (active),6.58% (active),27.4%,15.7,38.4%,23.3,-7.51% (active),-31% (active),55.5%,-19.3% (active)
CC[C@H](C)[C@H](NC(=O)NC(C)(C)C)C(=O)N(C)[C@H](C[C@@H](OC(C)=O)c1nc(C(=O)N[C@@H](Cc2ccccc2)C[C@H](C)C(=O)OC)cs1)C(C)C,24.1%,16.3%,44.4,12.4%,1.65% (active),17.3%,14.4%,19.1%,-7.51% (active),-53.8% (active),1.97% (active),7.43% (active),48.8%,13,32.6%,21.8,12.2%,2.57% (active),43.8%,2.12% (active)
Cc1cc(C)cc(Nc2nc3c(s2)CC[C@@]2(C)C3=CC[C@@H]3[C@@H]2CC[C@]2(C)C(=O)CC[C@@H]32)c1,76.9%,49.9%,79.9,90%,49.5%,70.7%,66.1%,72.9%,31%,92.5%,41.2%,17.1%,79.6%,77.5,-7.45% (active),67.4,42.9%,23%,87.9%,83.4%
Fc1cccc(NCOOC2(OOCNc3cccc(F)c3)CCCCC2)c1,81.9%,112%,98.6,90.6%,104%,87.3%,74.9%,89.6%,85%,118%,98.6%,41.3%,101%,103,108%,93,94.3%,91.2%,88.7%,91.6%
CC1=C(CCCOC(=O)[C@H](N)CC(C)C)C2=C(C)C3(CC3)[C@@](C)(O)C(=O)C2=C1,-27.6% (active),0.712% (active),18.5,-13% (active),2.82% (active),-13.6% (active),31.3%,0.0474% (active),1.3% (active),-46.1% (active),11.6%,101%,-44.7% (active),11.5,-74.7% (active),14.6,-5.7% (active),-7.07% (active),24.4%,-33.2% (active)
O=[N+]([O-])/C=C\c1ccc(Cl)c(Cl)c1,77%,73.8%,105,95.6%,67.2%,59.2%,74%,57.5%,74%,41.1%,70%,11.8%,-0.637% (active),74.8,-79.8% (active),69.2,98.8%,65.2%,69.6%,-9.23% (active)
CC1(C)CN1P(=O)(N1CC1(C)C)N1CC1(C)C (stereo not given),105%,109%,111,102%,112%,103%,104%,91%,109%,107%,121%,109%,110%,107,119%,106,115%,109%,89.3%,98.8%
ClCCN(CCCl)c1ccc(OCc2ccccc2)cc1,58.7%,84.6%,102,54.8%,20.3%,57.3%,75.1%,45.7%,19%,75.9%,26.3%,73.3%,90.9%,106,82.1%,36,10.3%,8.54% (active),74.2%,41.9%
C[C@@]12CC=C3c4nc(Nc5cccc(O)c5)sc4CC[C@]3(C)[C@H]1CC[C@]1(C)C(=O)CC[C@@H]21,63.7%,94.5%,72.8,27.5%,43.9%,64.3%,-56.4% (active),55.4%,-0.522% (active),34.4%,12.7%,4.81% (active),35.3%,39.5,-6.67% (active),43.1,-47.7% (active),-41.8% (active),79.6%,54.8%
O=[N+]([O-])c1c(Br)sc(Br)c1[N+](=O)[O-],37.3%,87.8%,84.9,75.2%,75.1%,43%,-72.9% (active),77.3%,-36% (active),-77.7% (active),46.9%,3.25% (active),-41.5% (active),14.2,-75.5% (active),85.7,99%,-12.3% (active),-0.992% (active),-18.9% (active)
